Data on eleven compounds can be found in ChEMBL document CHEMBL3988442, “University of Dundee, Small-Polar-MMV Screening Library” (2021).

Molecules are shown by their SMILES. For some of these results: Potency and affinity values are given separately.

What all share (parameters): scale not given: direction of the effect not stated beside the values
Assay [1] concerns the target Protein translocase subunit SecA (Escherichia coli (strain K12)) (UniProt P10408). Briefly: Assay to Identify E. coli SecA ATPase Inhibitors. Type of assay: functional. To be noted: 30 µM.
Assay [2] addresses T1, Ubiquitin-activating enzyme e1, putative (Leishmania donovani (strain BPK282A1)) (UniProt E9BSI1).
T1 sequence (whole entry): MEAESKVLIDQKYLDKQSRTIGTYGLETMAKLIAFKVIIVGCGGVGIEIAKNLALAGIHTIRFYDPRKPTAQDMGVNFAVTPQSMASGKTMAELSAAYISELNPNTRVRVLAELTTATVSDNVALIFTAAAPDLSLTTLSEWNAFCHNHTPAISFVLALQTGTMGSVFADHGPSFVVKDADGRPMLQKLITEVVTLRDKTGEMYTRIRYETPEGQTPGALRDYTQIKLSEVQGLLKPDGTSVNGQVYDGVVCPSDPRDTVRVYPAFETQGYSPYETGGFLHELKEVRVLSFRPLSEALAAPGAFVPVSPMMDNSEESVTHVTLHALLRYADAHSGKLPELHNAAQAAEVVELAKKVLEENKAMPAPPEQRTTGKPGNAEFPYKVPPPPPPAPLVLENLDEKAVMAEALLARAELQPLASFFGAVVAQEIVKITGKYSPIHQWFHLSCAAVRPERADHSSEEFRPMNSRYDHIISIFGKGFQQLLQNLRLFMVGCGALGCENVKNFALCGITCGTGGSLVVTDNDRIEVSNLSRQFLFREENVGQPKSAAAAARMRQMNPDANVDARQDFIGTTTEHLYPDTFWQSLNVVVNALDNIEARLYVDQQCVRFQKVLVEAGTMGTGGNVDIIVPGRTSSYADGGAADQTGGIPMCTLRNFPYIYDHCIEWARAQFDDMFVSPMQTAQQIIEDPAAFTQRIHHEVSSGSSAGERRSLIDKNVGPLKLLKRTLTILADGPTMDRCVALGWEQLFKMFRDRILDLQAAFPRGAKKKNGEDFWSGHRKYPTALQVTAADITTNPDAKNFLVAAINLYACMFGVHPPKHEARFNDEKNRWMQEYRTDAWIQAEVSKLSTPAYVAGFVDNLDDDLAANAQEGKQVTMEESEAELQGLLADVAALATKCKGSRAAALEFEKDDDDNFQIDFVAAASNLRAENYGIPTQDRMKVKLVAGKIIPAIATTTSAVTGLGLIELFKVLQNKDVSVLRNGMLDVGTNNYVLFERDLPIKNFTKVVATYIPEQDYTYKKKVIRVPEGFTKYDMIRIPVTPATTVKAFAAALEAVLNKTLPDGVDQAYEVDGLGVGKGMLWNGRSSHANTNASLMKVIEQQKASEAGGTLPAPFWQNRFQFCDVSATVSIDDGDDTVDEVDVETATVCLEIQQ
Kind of assay: Leishmania donovani Ubiquitin Activating Enzyme (LdE1). Type of assay: functional. Particulars: 30 µM.

Assay [3] concerns the target AMP-activated protein kinase, AMPK (Homo sapiens) (UniProt P54646+O43741+P54619+Q9UGJ0+Q9Y478+Q13131+Q9UGI9). Kind of assay: AMP-dependent Kinase enzyme assay. An in vitro enzyme assay that detects ADP turnover that is directly proportional to AMPK activity. This uses naive AMPK that is activated during the assay with MK-8722. Type of assay: functional. Particulars: 30 µM.

Assay [4] has as its target Sialic acid-binding Ig-like lectin 9 (Homo sapiens) (UniProt Q9Y336). Briefly: Hs-Siglec9 ALPHAscreen SOP 20170721. Particulars: 10 µM. Background: Alpha assays give light when donor and acceptor beads are brought close together.
Assay [5] concerns Trypanosoma cruzi. Kind of assay: Trypanosoma cruzi phosphomannomutase and mannose-1-phosphate guanylyltransferase assay. It counts as functional. To be noted: 10 µM.
For assay [6], the target named is T2, Arginase-2, mitochondrial (Homo sapiens) (UniProt P78540).
T2 sequence (whole entry): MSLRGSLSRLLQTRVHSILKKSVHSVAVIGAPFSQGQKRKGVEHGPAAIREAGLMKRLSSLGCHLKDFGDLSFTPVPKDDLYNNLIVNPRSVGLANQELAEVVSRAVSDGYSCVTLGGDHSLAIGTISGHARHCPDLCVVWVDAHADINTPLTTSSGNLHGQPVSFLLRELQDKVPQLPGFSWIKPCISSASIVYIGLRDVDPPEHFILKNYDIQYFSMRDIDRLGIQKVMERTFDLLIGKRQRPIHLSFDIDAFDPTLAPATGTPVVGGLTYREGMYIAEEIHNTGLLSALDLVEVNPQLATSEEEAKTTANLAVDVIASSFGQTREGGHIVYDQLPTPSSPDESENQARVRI
Briefly: in vitro enzyme assay to detect the production of urea directly proportional to the activity of Arginase II. Further: in the data most compounds retested in dose-response had high values. It counts as functional. Particulars: 33.3 µM.

The target of assay [7] is T3, Proteasome subunit beta (Trypanosoma cruzi) (UniProt O96673).
T3 sequence (whole entry): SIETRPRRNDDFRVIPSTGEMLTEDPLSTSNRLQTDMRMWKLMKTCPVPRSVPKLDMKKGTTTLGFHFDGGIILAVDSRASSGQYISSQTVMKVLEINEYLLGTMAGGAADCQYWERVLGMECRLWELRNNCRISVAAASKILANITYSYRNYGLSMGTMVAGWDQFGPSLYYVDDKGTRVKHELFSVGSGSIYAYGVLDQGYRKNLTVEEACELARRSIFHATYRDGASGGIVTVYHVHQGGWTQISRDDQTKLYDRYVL
Briefly: Trypanosoma cruzi proteasome chymotrypsin-like activity (TcProtChymo) assay. Further: in the data most compounds retested in dose-response had high values. To be noted: 9.37 µM. Type of assay: functional.

Assay [8] is filed under the species Homo sapiens. Kind of assay: To identify inhibition of the IFN signalling (Jak-Stat) pathway via expression of an eGFP reporter gene under the control of an IFN-stimulated response element (ISRE) containing MxA promoter. It counts as functional. Particulars: 30 µM. On the technique in general: Reporter assays use an easily measured gene product as a stand-in for the process of interest.

Assay [9] has as its target T4, Tyrosyl-tRNA synthetase, putative (Trypanosoma cruzi (strain CL Brener)) (UniProt Q4DSP6).
T4 sequence (whole entry): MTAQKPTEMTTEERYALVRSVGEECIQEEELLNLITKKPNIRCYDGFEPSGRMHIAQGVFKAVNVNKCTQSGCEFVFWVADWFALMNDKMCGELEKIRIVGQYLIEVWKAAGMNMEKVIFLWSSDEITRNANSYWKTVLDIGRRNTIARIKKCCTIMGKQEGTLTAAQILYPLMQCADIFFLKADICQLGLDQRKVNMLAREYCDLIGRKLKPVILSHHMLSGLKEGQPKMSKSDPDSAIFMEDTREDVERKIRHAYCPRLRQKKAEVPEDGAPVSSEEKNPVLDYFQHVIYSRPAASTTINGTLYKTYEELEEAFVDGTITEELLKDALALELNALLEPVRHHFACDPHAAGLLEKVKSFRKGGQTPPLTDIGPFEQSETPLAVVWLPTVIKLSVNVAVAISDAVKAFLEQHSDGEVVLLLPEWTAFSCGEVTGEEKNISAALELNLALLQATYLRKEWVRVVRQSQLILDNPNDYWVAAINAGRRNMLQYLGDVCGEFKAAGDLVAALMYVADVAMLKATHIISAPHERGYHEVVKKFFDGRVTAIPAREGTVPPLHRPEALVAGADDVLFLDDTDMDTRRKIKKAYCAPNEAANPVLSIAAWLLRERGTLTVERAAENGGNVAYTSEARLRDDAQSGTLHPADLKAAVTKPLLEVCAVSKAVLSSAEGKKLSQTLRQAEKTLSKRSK
Briefly: Trypanosoma cruzi tyrosyl tRNA synthetase (TcYRS) _High Tyrosine SOP. Further: in the data most compounds retested in dose-response had high values. Type of assay: functional. To be noted: 30 µM.

Assay [10] has as its target T4, Tyrosyl-tRNA synthetase, putative (Trypanosoma cruzi (strain CL Brener)). Briefly: Trypanosoma cruzi tyrosyl tRNA synthetase (TcYRS) SOP. Type of assay: functional. To be noted: 30 µM.
The target in assay [11] is Chromo domain-containing protein 1 (Saccharomyces cerevisiae (strain ATCC 204508 / S288c) (Baker's yeast)) (UniProt P32657). Briefly: ScCHD-1 Enzyme Inhibition Assay. Further: in the data most compounds retested in dose-response had high values. It counts as functional. Particulars: 30 µM.
Sequence of Chromo domain-containing protein 1 (Saccharomyces cerevisiae (strain ATCC 204508 / S288c) (Baker's yeast)) (P32657 whole entry, the tested form may be a part): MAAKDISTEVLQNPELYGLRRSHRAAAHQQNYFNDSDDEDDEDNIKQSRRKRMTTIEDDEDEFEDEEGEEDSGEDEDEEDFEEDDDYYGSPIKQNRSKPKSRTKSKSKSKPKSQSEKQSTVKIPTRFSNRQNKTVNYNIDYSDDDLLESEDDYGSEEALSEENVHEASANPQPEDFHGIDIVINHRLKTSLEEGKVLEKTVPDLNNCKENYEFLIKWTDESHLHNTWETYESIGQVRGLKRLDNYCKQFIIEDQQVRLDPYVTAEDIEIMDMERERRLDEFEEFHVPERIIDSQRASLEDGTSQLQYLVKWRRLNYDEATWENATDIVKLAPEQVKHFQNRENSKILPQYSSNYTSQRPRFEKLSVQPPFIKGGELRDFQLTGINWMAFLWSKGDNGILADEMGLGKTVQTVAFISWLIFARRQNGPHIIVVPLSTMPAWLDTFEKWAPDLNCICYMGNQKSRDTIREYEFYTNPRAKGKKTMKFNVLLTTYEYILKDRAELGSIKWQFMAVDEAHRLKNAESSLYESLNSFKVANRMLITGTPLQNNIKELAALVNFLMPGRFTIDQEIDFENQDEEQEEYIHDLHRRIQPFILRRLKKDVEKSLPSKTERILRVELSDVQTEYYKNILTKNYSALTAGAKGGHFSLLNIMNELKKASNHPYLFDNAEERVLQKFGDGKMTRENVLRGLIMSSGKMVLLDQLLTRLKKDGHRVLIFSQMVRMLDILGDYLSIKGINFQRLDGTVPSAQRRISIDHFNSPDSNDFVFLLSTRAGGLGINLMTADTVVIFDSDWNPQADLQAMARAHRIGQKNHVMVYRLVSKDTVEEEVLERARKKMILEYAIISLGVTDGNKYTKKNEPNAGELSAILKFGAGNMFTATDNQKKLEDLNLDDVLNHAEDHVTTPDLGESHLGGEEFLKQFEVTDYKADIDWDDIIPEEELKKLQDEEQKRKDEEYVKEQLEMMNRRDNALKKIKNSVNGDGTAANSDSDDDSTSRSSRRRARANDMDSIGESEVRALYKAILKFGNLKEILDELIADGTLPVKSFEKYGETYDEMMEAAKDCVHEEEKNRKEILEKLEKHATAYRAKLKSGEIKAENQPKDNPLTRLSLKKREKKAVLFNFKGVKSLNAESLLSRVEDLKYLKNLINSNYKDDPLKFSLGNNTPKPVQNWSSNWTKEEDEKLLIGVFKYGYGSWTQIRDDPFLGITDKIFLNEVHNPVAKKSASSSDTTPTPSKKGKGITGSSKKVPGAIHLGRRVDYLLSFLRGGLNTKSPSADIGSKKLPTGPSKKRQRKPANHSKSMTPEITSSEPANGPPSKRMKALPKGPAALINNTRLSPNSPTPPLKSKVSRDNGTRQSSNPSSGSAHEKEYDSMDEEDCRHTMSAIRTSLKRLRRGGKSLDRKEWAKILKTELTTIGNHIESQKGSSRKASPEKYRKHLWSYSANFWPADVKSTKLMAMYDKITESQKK

Sequence of Protein translocase subunit SecA (Escherichia coli (strain K12)) (P10408 whole entry): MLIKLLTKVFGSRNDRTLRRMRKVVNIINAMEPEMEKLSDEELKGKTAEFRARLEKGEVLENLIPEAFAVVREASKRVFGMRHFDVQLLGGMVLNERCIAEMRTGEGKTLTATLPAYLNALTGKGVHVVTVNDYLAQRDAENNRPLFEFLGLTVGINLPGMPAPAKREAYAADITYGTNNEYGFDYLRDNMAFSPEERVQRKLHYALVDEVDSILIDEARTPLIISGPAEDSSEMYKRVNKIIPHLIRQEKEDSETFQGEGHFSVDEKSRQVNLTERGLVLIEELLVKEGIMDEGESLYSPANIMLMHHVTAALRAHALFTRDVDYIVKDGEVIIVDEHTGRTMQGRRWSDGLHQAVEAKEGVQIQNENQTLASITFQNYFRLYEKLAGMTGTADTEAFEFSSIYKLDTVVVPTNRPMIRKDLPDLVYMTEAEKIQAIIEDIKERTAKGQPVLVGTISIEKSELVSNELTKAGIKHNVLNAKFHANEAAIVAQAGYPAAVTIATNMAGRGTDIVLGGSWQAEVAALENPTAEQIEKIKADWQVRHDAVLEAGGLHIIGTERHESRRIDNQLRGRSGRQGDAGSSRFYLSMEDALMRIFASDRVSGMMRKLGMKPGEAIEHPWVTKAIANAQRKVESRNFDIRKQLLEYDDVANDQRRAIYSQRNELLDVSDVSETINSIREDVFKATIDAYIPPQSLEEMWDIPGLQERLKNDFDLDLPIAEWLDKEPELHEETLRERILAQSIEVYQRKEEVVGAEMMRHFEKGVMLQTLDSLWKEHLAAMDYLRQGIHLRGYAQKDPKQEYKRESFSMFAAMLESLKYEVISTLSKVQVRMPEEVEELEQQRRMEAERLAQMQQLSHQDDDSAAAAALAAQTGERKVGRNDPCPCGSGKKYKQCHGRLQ
Sequence of Sialic acid-binding Ig-like lectin 9 (Homo sapiens) (Q9Y336 whole entry): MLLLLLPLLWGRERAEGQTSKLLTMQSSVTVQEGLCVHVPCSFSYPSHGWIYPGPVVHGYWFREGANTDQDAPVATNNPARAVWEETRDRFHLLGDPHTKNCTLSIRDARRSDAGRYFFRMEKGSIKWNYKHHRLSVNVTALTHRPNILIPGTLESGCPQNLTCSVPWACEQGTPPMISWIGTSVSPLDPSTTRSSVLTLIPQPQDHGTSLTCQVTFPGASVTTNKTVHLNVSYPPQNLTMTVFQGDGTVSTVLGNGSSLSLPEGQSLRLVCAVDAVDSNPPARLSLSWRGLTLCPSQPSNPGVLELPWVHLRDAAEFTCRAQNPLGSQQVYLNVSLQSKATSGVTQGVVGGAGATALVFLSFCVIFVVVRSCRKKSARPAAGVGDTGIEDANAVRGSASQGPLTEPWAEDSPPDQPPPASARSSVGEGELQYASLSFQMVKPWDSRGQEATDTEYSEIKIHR

Take `Cn1ccc(CN2CCC(OCCc3ccccc3)CC2)cc1=O`: the Percent Effect in assay [1] was -2.81%; in assay [2], 0%; in assay [3], -1.45%; in assay [4], -0.922%; in assay [5], -4.87%; in assay [6] it was 4.98%. Moreover, the Percent Effect in assay [7] was -5.41%; in assay [8], 29.9%; in [9], 0.971%; in assay [10] it was 0%; in [11], 1.89%.
Turning to `CCOC(=O)N1CCN(c2nc(NC)c3ccccc3n2)CC1`, the Percent Effect in [1] is -3.25%; in assay [2], 4%; in assay [3] it was -1.05%; in assay [4], 9.22%; in assay [5], 4.52%; in assay [6] it was -5.46%. Also, the Percent Effect in [7] was 6.1%; in [8], 3.01%; in assay [9] it was 1.06%; in [10], 5.13%; in assay [11], -1.69%.
Take `O=C(NCC1CC1)C1CN(C(=O)c2ccncc2)CC12CCOCC2` (stereo unspecified): the Percent Effect is 1.79% in [1]; 15.6% in [2]; -0.39% in assay [3]; -4.66% in [4]; 0.296% in assay [5]; 4.52% in [6]. Moreover, the Percent Effect in assay [7] is 17.6%; in [8], 28.1%; in assay [9], 2.12%; in [10], 19.2%; in assay [11], -10.9%.
For `O=C(CCc1cccc(F)c1F)N1CCN(Cc2ccco2)CC1`, the Percent Effect was 0.132% in [1]; 2.7% in assay [2]; -1.7% in assay [3]; 9.76% in assay [4]; 3.48% in assay [5]; 0.476% in assay [6]. For the same compound, the Percent Effect was 10.3% in assay [7]; 0.925% in assay [8]; 0.529% in [9]; -2.44% in [10]; -2.5% in assay [11].
Consider `CCc1noc(CNc2ccc(C(=O)N3CCCC(C)C3)cc2C)n1` (stereo unspecified), for which the Percent Effect is -4.09% in [1]; 0% in [2]; 2.37% in assay [3]; 9.47% in assay [4]; 1.69% in [5]; 3.2% in assay [6]. Besides, the Percent Effect in [7] was 3.88%; in assay [8] it was 9.39%; in [9] it was 4.85%; in assay [10], 2.44%; in assay [11], -8.29%.
For `Cc1ncc2c(n1)CN(CC(=O)Nc1ccncc1)CC2`, the Percent Effect was -2.13% in assay [1]; 15.8% in assay [2]; -33.9% in assay [3]; 3.22% in [4]; 4.01% in assay [5]; -1.44% in [6]. Moreover, the Percent Effect in assay [7] was 6.85%; in [8], 17.2%; in assay [9] it was 15.3%; in [10], 23.5%; in [11], -7.12%.
With `CC(CN1CCC2(CC1)c1nc[nH]c1CCN2S(C)(=O)=O)C(F)(F)F` (stereo unspecified), the Percent Effect was -5.83% in assay [1]; 4.17% in assay [2]; -4.55% in assay [3]; 0.526% in [4]; -2.62% in assay [5]; -1.77% in assay [6]. Further, the Percent Effect is 8.07% in assay [7]; -8.95% in assay [8]; 3.16% in [9]; 2.56% in assay [10]; -1.32% in [11].
As to `OC(COCc1ccc(Cl)cc1)CN1CCC(c2ccn[nH]2)CC1` (stereo unspecified), the Percent Effect was -3.72% in [1]; 20.2% in assay [2]; -9.18% in assay [3]; -2.48% in [4]; 7.27% in assay [5]; -3.04% in assay [6]. Also, the Percent Effect is 3.03% in assay [7]; -5.57% in assay [8]; 5.42% in assay [9]; 26.6% in assay [10]; -7.16% in assay [11].
As to `O=C(Cc1csc(-c2ccc(Cl)cc2)n1)NC(C(=O)O)c1ccccc1` (stereo unspecified), the Percent Effect in assay [1] is -2.32%; in assay [2] it was -1.33%; in [3] it was 10.5%; in assay [4] it was 1.1%; in [5], -3.73%; in assay [6], -9.68%. The Percent Effect in assay [7] was 14.6%; in [8] it was 0.509%; in [9] it was 1.06%; in assay [10], -2.56%; in assay [11] it was -10%.
`CC(C)c1ccc(O)c(C(=O)N2CCN(Cc3cscn3)CC2)c1`: the Percent Effect in assay [1] was -1.48%; in assay [2], 16.2%; in assay [3], 0.162%; in assay [4], 10.1%; in assay [5], 5.85%; in assay [6], -6.1%. The Percent Effect was 4.85% in assay [7]; 26.8% in assay [8]; 5.94% in assay [9]; 18.3% in assay [10]; -3.11% in [11].
Regarding `COc1ccccc1CNC(=O)N1CCCC(c2nncn2C)C1` (stereo unspecified), the Percent Effect in assay [1] was -3.81%; in [2], 13.2%; in [3] it was -5.69%; in assay [4], 4.78%; in assay [5] it was 0.654%; in [6], 1.08%. The Percent Effect in [7] is 6.85%; in assay [8], 5.9%; in assay [9], 7.39%; in assay [10], 23.5%; in assay [11] it was -3.47%.
